Screening results from PubChem BioAssay.
HP1b chromo inh: blocks HP1-beta chromodomain binding to methylated histone tails | hit rate 0.56% among 390,000 | AlphaScreen HP1-beta / biotin-H3K9me3 peptide binding | Potency, µM (doses to about 114 µM), for the others: at the top dose activity change, negative = inhibition, usual class: inhibitors | P83916; also: potency is read from the fitted curve at half-maximal effect; nearly all actives have a fitted effect of over 70% in size
Target sequence (P83916 whole entry, looked up): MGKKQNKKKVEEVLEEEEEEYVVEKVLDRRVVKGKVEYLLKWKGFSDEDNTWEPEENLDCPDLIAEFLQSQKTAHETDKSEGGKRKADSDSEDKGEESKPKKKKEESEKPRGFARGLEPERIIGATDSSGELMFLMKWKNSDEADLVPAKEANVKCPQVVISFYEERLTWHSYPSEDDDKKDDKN
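AlphaScreen: HP1-beta (50 nM) preformed 30 min with biotin-H3(1-18)K9me3 peptide (50 nM) in PBS pH 7.4, 0.01% Tween-20. Compound added for 30 min at RT, then streptavidin donor/nickel chelate acceptor beads (10 ug/mL) for 30 min.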
CtBP-E1A inh: CtBP/E1A binding inhibition; activity change, % (test concentration not listed); AlphaScreen GST-E1A/His-CtBP binding, 1536-well; stronger effect = lower value; hit rate 0.49% among 340,000; in the data active = activity change below about -65%; inconclusive = mostly about -30% to -63%; also: % is scaled to controls: 0 for no effect and ±100 for the full control effect
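Homogeneous bead-based format: GST-tagged E1A captured on glutathione donor beads, His-tagged CtBP on nickel acceptor beads; compounds precede bead addition by 2 h at 37 °C.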
JMJD2A Tudor: JMJD2A Tudor domain (human) inhibition | AlphaScreen JMJD2A-Tudor / H3K4me3 peptide binding | Potency, µM (titrated, usually from 114 µM), for the others: top-dose activity change, negative = inhibition, hits mostly inhibitors | hit rate 4.4% among 390,000; also: potency is read from the fitted curve at half-maximal effect; % is scaled to controls: 0 for no effect and ±100 for the full control effect; nearly all actives have a fitted effect of over 50% in size
G9a inh: G9a (human) methyltransferase inhibition; AID 504332; Potency, µM (highest dose often 102 µM), for the others: top-dose activity, negative = inhibition, most hits filed as inhibitors; hit rate 8.8% among 350,000; G9a H3K9 monomethylation, AlphaScreen, 2 h; also: potency is read from the fitted curve at half-maximal effect; % is scaled to controls: 0 for no effect and ±100 for the full control effect; nearly all actives have a fitted effect of over 75% in size
Target sequence (Q96KQ7 913-1193 limits assumed): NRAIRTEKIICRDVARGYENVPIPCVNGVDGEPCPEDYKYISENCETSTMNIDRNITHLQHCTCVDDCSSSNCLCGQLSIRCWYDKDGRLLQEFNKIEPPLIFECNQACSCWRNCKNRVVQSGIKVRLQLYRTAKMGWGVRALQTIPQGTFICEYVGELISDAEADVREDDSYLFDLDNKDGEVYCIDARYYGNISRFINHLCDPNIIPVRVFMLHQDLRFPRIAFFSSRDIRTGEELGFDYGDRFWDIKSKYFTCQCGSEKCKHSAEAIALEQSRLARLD
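Chemiluminescent proximity detection of H3K9 monomethylation, read after 10 min bead incubation in the dark. Reaction: 20 nM G9a, 500 nM biotin-H3K9 peptide, 20 uM SAM cofactor, 2 h, room temperature, following 15 min enzyme-compound preincubation.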
BAZ2B block: BAZ2B (human) inhibition | hit rate 4.4% among 360,000 | Potency, µM (highest dose often 114 µM), inactives show at the top dose activity change, negative = inhibition, actives largely listed as inhibitors | AlphaScreen BAZ2B-H3K14Ac peptide displacement | Q9UIF8; also: potency is read from the fitted curve at half-maximal effect; % is scaled to controls: 0 for no effect and ±100 for the full control effect; nearly all actives have a fitted effect of over 60% in size
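BAZ2B 50 nM plus b-H3(5-23)K14Ac 50 nM, PBS pH 7.4/0.01% Tween-20, 30 min RT; compound added (max 110 uM), 30 min RT; streptavidin donor/Ni-chelate acceptor beads 10 ug/mL final, 20 min dark; AlphaScreen read.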
Six1-Eya2 blk: inhibitors of human Six1/Eya2 interaction. Q15475+O00167. AlphaScreen GST-Six1/His-Eya2 binding, biochemical; stronger effect = lower value. activity change, % (no concentration beside the values). hit rate 0.56% among 360,000; in the data active = activity change below about -65%; inconclusive = mostly about -30% to -63%; also: % is scaled to controls: 0 for no effect and ±100 for the full control effect
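Compounds are tested against tagged Six1 and Eya2 proteins bridged by glutathione donor and nickel acceptor beads; after a one-hour incubation at 37 °C without light, AlphaScreen emission is recorded.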
An asterisk follows results filed as active; ? = inconclusive; . = no result given; [ ] = remark or other dose. An excerpt weighted towards active compounds, which were near 10% of everything screened. Unless noted, calls follow the shape of the dose curve; as a rule, active = well fitted inhibition curve with a large enough effect; inconclusive = small, poorly fitted or top-dose-only effect; inactive = no such curve, though single readings can be large or run the other way.

SMILES | HP1b chromo inh | CtBP-E1A inh | JMJD2A Tudor | G9a inh | BAZ2B block | Six1-Eya2 blk
COc1ccc(C2(C)CC(C)(C)Nc3ccccc32)cc1 (centres undefined) | ? | -28.2 | 50.1µM* | -2.4%[0.501 µM] | ? | ?
COc1cc(/C=N/n2c(C3CCCCC3)n[nH]c2=S)cc(OC)c1O | ? | -4.2 | 2.82µM* | 2µM* | -18.3% | 5.2
C[C@H](CO)N1C[C@H](C)[C@@H](CN(C)C(=O)Nc2ccc3c(c2)OCO3)Oc2ccc(NS(=O)(=O)c3ccc(F)cc3)cc2C1=O | 22.1% | -14.4 | -19.2% | . | . | 4.9
CCC1(c2ccccc2)NC(=O)N(CC(=O)Nc2ccc(S(=O)(=O)NC3=NCCCCC3)cc2)C1=O (centres undefined) | 1.4% | 0.1 | -11.6% | 50.1µM* | 11.3% | 6.8
O=C(CSCC(=O)N1CCOCC1)Nc1ccccc1 | 19.6% | -1.6 | 2.6% | 44.7µM* | 38.8% | -0.7
CCC1(c2ccccc2)NC(=O)N(CC(=O)Nc2ccccc2N2CCCC2)C1=O (centres undefined) | -3.6% | -68.0* | -33.6% | 39.8µM* | -13.0% | 0.0
COc1ccc(-c2noc(CCC(=O)NCc3ccc(OC)cc3OC)n2)cc1 | 23.5% | . | -8.2% | -30.1%[59 µM] | -2.1% | .
Cn1c(N)c(C(=O)CSc2ccc3c(c2)OCCO3)c(=O)n(C)c1=O | 31.4% | -15.2 | 0.0% | -9.2%[12.7 µM] | -0.6% | -11.4
O=C(NC(=S)NNC(=O)c1cnccn1)c1ccc(Cl)cc1 | 14.5% | -95.4* | 22.4µM* | 50.1µM* | 3.16µM* | -91.8*
Cc1ccc(/C=C(\NC(=O)c2ccccc2)C(=O)NCC2CCCO2)o1 (centres undefined) | 32.9% | . | -7.4% | 56.2µM* | -12.2% | 7.7
Cc1ccc2c(=O)n3c(nc2c1)C(CC(C)C)NC(=O)c1cccnc1-3 (centres undefined) | . | -3.0 | . | . | . | -4.9
O=C(O)c1ccc(COc2ccccc2/C=C2\NC(=O)N(Cc3ccc(F)cc3)C2=O)cc1 | 9.2% | 3.7 | -24.4% | ? | 1.5% | 2.2
Cc1ccccc1C(=O)Nc1nnc(S(=O)(=O)N2CCCCC2)s1 | 44.0% | 1.1 | -2.1% | -24.5% | -2.6% | -2.4
CC(C)C(=O)n1nc(-c2cccnc2)nc1NCc1ccc(F)cc1 | 45.8% | 8.4 | -2.1% | -23.8% | -3.5% | 1.2
O=C(NC1CCCCC1)N(Cc1nc2ccccc2c(=O)[nH]1)C1CCCC1 | 12.6% | -0.4 | -7.5% | 17.3% | 5.7% | -4.4
COc1ccccc1C(=O)OCc1cc(=O)n2c(C)csc2n1 | -4.9% | . | -10.7% | 8.2%[59 µM] | -2.5% | .
CC1CCCN(CCCNC(=O)Cn2ncc3c([nH]c4ccccc43)c2=O)C1 (centres undefined) | 20.3% | . | -20.1% | 5.5%[59 µM] | -18.4% | .
Cc1ccc(C)c(S(=O)(=O)N2CCN(C(=O)c3ccnn3C)CC2)c1 | 38.2% | 4.3 | -11.8% | 39.0% | -4.2% | -1.7
O=C(CSc1nc(-c2ccccc2)[nH]c1-c1ccccc1)Nc1ccc2c(c1)OCO2 | ? | . | ? | 22.4µM* | 56.2µM* | .
CCN(CC)CCCNC1=C(Cl)C(=O)c2ccccc2C1=O | -15.2% | -25.1 | -30.1% | ? | -25.7% | -21.4
COc1n[nH]c(C(=O)NCc2ccccc2)c1[N+](=O)[O-] | 60.5% | . | -12.1% | 56.2µM* | -21.3% | -2.5
O=[N+]([O-])c1cccc(/C=N/N=C\c2ccccc2)c1 | 33.7% | -4.9 | -28.8% | 38.9% | -37.2% | -2.3
CNS(=O)(=O)c1cc(-c2nnc(N3CCOCC3)c3ccccc23)ccc1C | 52.5% | . | -4.7% | . | . | -13.1
COc1cc(Cl)c(S(=O)(=O)N2CCCC2)cc1Cl | 40.6% | 7.3 | -6.8% | . | 0.2% | 2.1
O=c1nc(Nc2ccc(OCc3ccccc3)cc2)sc2ncccc12 | 22.0% | 2.7 | -16.2% | 50.1µM* | -11.6% | 0.1
SMILES | HP1b chromo inh | CtBP-E1A inh | JMJD2A Tudor | G9a inh | BAZ2B block | Six1-Eya2 blk
CC(NC1CCCC1)C(=O)Nc1ccccc1-c1ccccc1 (centres undefined) | ? | -5.1 | 2µM* | ? | 79.4µM* | 2.2
Cc1ccc(/C=N\NC(=O)c2cncc(Br)c2)o1 | 29.5% | -24.8 | -13.7% | 50.1µM* | -4.0% | -11.8
Cc1ccc(C)c(NC(=O)CCN2CCc3ccccc3C2)c1 | 29.3% | 2.2 | -15.1% | 50.1µM* | -38.7% | -1.3
COC(=O)c1ccccc1NC(=O)CNc1cc(Cl)ccc1N1CCOCC1 | -1.7% | -3.1 | -24.8% | 44.7µM* | -4.5% | 0.3
CC1=NN(c2ccc(Cl)c(C(=O)O)c2)C(=O)/C1=C\c1ccc(-c2ccc(C(=O)O)cc2)o1 | -15.1% | -4.7 | ? | 8.91µM* | 50.1µM* | -9.4
COc1ccccc1-n1cc(-c2ccccc2)c2c(=S)nc[nH]c21 | 23.4% | . | -8.1% | 6.7%[59 µM] | -34.4% | -1.7
CCCCOc1ccc(C2(C)NC(=O)NC2=O)cc1 (centres undefined) | 16.7% | 1.2 | 15.8µM* | 3.5%[59 µM] | -2.7% | 7.2
O=C(COc1coc(CN2CCN(c3cccc(Cl)c3)CC2)cc1=O)NC1CCCC1 | 11.7% | -8.6 | -23.6% | 6.9% | 11.3% | 3.7
CC1Cc2ccccc2N1C(=O)COC(=O)c1c2c(nc3ccccc13)CCCCC2 (centres undefined) | ? | -20.5 | -16.6% | 2µM* | -32.9% | -10.2
COC1=C/C(=C/c2c(N)n3nc(-c4ccc(C)cc4)sc3nc2=O)C=CC1=O | 6.6% | -23.9 | ? | ? | 50.1µM* | 0.0
O=C(CCN1CCCCC1)c1ccc2c(c1)OCO2 | 31.4% | 5.4 | 0.0% | 7.94µM* | -23.7%[57.1 µM] | 1.3
COC(=O)N1CCC2(CCCN(C(=O)Nc3ccc(OC)cc3)C2)CC1 | . | . | . | -7.0%[12.7 µM] | . | .
CCOc1cc(-c2nn3cnnc3s2)cc(OCC)c1OCC | -8.9% | -0.6 | 17.8µM* | 2.3% | 3.5% | -2.4
C#CCOCCOCCOCCNc1nc(N2CCN(C(=O)CCCCCCCCCCNC(=O)[C@H](CCCCN)n3cc(CCO)nn3)CC2)nc(N2CCN(C(=O)CCCCCCCCCCNC(=O)[C@H](CCCCN)n3cc(CCO)nn3)CC2)n1 | ? | -1.0 | 89.1µM* | 46.4%[2.33 µM] | 5.5% | -0.1
O=C(CSc1nnc(Cc2ccccc2)n1Cc1ccco1)NC12CC3CC(CC(C3)C1)C2 | 4.8% | -3.2 | ? | 3.0%[12.7 µM] | ? | -0.6
COc1ccccc1NC(=S)NNC(=O)c1ccc(Cl)cc1Cl | 14.4% | -9.0 | -18.1% | 20µM* | 8.6% | -7.8
S=C(Nc1ccc(Nc2ccccc2)cc1)Nc1ccccn1 | ? | ? | 20µM* | 10µM* | 15.8µM* | ?
Cc1c(C)n(C)c2ccc(C(=O)NCCCN3CCN(C)CC3)cc12 | 5.9% | -2.3 | ? | ? | -22.7%[57.1 µM] | -5.9
Cc1ccc(CNC(=O)CCS(=O)(=O)c2cccc3nsnc23)cc1 | 20.3% | 6.2 | -12.1% | 8.2%[12.7 µM] | 11.6% | 5.8
O=C(c1ccc(NS(=O)(=O)c2ccccc2)cc1)N1CCN(Cc2ccc3c(c2)OCO3)CC1 | 14.9% | -5.8 | -21.3% | 50.1µM* | -4.1% | 1.2
CCOC(=O)c1c(NS(=O)(=O)c2ccc(Br)cc2)sc2c1CCC2 | -16.0% | -9.0 | 79.4µM* | . | . | -19.2
COC(=O)C1(C(=O)OC)C[C@H](c2ccc(OC)cc2)N(Cc2ccccc2OC)[C@@H]1c1cccs1 | . | -5.0 | . | . | . | -7.8
